Among the data in PubChem BioAssay (NCATS) are outcome and AC50 values, retold here.

The structures appear in SMILES notation. Active and inactive are the calls of the source. Calls follow the shape of the full dose curve. Starred links: 1 amine or outer side, 2 acyl side, 3 side chain; linkers in the order of their positions; H or OH if unused. Positions of bridges follow the written chain, without caps; N, C: chain ends. Non-standard residues stand in square brackets, D forms with d. Residues, ends and D or L forms follow the SMILES beside them. ξ: configuration not given here. *: point of attachment. ΔAla(3-NHCONH2) = NC(=O)NC=C(N)C(=O)O; X1 = NC1=NCCC(C(N[*:1])C(=O)[*:2])N1; ξβ3hOrn = NCCCC(N)CC(=O)*; Dap = NC[CH](N)C(=O)O

The conditions of the test: Ebola virus entry assay, blue channel fluorescence.
For `NC(=O)N1c2ccccc2CC(=O)c2ccccc21`, the molecule was called inactive.

With `O=C(O)P(=O)(O)O`, the result was inactive. On the same count and under the same terms, for `C[C@H]1[C@H](NC(=O)/C(=N/OC(C)(C)C(=O)O)c2csc(N)n2)C(=O)N1S(=O)(=O)O` (stereo in doubt) the value was “inactive”; for `Cc1cn[nH]c1`, “inactive”. On the same count and under the same terms, for `CC(C)NCC(O)COc1cccc2[nH]ccc12` (configuration not stated) the value was “inactive”. `CC(C(=O)O)c1cccc(C(=O)c2ccccc2)c1` (configuration not stated): the molecule was classed as inactive. As for `O=C1CCc2ccc(OCCCCN3CCN(c4cccc(Cl)c4Cl)CC3)cc2N1`, the call was inactive. With `CC(S)C(=O)NCC(=O)O` (configuration not stated), the molecule was classed as inactive. Regarding `CCCN(CCC)CCc1cccc2c1CC(=O)N2`, the call was inactive.

Turning to `NCC(CC(=O)O)c1ccc(Cl)cc1` (configuration not stated), the molecule was classed as inactive. The same measure, in the same setting: for `Cc1ccccc1C(=O)Nc1ccc(C(=O)N2CCCC(O)c3cc(Cl)ccc32)c(C)c1` (configuration not stated) the value was “inactive”. The same measure, in the same setting: for `NC(=O)OCC(COC(N)=O)c1ccccc1` the value was “inactive”; for `O=C1C(=O)c2ccccc2C(O)=C1C1CCC(c2ccc(Cl)cc2)CC1` (configuration not stated), “inactive”. Same read-out and setting: to `Cc1[nH]cnc1CN1CCc2c(c3ccccc3n2C)C1=O` belongs “inactive”. As usually defined, the AC50 is the midpoint of the concentration-response curve, whichever way the signal moves. In the case of `COc1ccccc1OCCNCC(O)COc1cccc2[nH]c3ccccc3c12` (configuration not stated), the AC50 is 11.2 µM (active).

`NC(=O)c1cn(Cc2c(F)cccc2F)nn1`: the molecule was called inactive.

As for `NCCCC(O)(P(=O)(O)O)P(=O)(O)O`, the AC50 was 4.47 µM (active). As to `CN(CCOc1ccc(CC2SC(=O)NC2=O)cc1)c1ccccn1` (configuration not stated), the outcome was inactive. Still for that read-out and setting: for `N[C@@H]1CONC1=O` the value was “inactive”; for `CCCC(CCC)C(=O)O`, “inactive”; for `CC(C)CC(N(C)C)C1(c2ccc(Cl)cc2)CCC1` (configuration not stated), “inactive”. On the same count and under the same terms, to `NCCCC(N)CC(=O)NCC1NC(=O)C(CO)NC(=O)C(N)CNC(=O)C(C2CCN=C(N)N2)NC(=O)C(=CNC(N)=O)NC1=O` (stereo not drawn) (H-[Dap]S[Dap](ξβ3hOrn)[ΔAla(3-NHCONH2)][X1]; lactam 1-C; configuration not given here) belongs “inactive”.
